From PubChem BioAssay (NCI)
Compounds without any hit were thinned out: in the full panel of roughly 83,000, 20% have a hit.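 Percent growth is the endpoint: 0 to 100 indicates growth inhibition (40 means 60% inhibition), 0 means no net growth, and negative values indicate cell death.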 Values without a mark were called inactive. Active and inactive are the calls of the source. Rule for the calls: active = growth percent below 10; inactive = the rest.

Tested on: 786-0 renal
Assay: NCI-60 one-dose screen, 48 h (100 = growth as untreated, 0 = no growth, -100 = all killed)
Details: 10 µM

SMILES	growth
CCOC(=O)C1=C(N)N(c2ccc(C)cc2)C2=C(C(=O)CC(C)(C)C2)C1c1ccccc1OC (centres undefined)	99.6%
N#C/C(=C\c1ccc(N(c2ccccc2)c2ccccc2)cc1)C(N)=O	53.9%
NC1=NC(c2ccccc2Cl)N=C(Nc2nn[nH]n2)N1 (centres undefined)	103%
O=C(N/N=C/c1ccc(-c2cccc([N+](=O)[O-])c2)o1)c1[nH]c2ccc(Br)cc2c1-c1ccccc1	5.31% (active)

Tested on: COLO 205 colon
Assay: as above
Details: 10 µM

SMILES	growth
CNC(=O)c1cccc(N2CCc3c2ccc(NC(=O)Nc2ccc(N4CCN(C)CC4)c(C(F)(F)F)c2)c3F)c1	92.7%
CC(=O)Nc1ccc(-n2cnc3cc(-c4ccc(O)cc4)ccc32)cc1C	93.9%
CN(C)c1nc(NCCNS(=O)(=O)c2ccc(C(=O)/C=C/c3ccccc3)cc2)nc(Nc2ccc(F)cc2)n1	54%
O=C1CCC(N2Cc3c(C#CCCCNC(=O)c4ccc(NC(=O)[C@@H]5NC6(CCCCC6)[C@@]6(C(=O)Nc7cc(Cl)ccc76)[C@H]5c5cccc(Cl)c5F)cc4)cccc3C2=O)C(=O)N1 (some centres undefined)	70.5%
COc1cc(C2CC(c3ccccc3)=Nc3c(N)nc(N)nc3N2)ccc1Oc1nc(Nc2ccc(F)cc2)nc(N(C)C)n1 (centres undefined)	28%
CCOC(=O)C1=C(N)N(c2ccc(Cl)cc2)C2=C(C(=O)CC(C)(C)C2)C1c1ccc(N2CCOCC2)cc1 (centres undefined)	99.8%
O=C(c1ccc(Cl)cc1)C1[C@H](c2ccccc2Br)[C@@H](c2ccccc2)NC12C(=O)Nc1ccc(Cl)cc12 (some centres undefined)	8.59% (active)
Nc1nc(Nc2ccc(Cl)cc2)nn1Cc1cccc(Br)c1	24.7%
O=S(=O)(Nc1ncccn1)c1ccc(-n2c(-c3ccccc3)nc(-c3ccccc3)c2-c2ccccc2)cc1	130%
CN1CCc2c(sc3ncnc(N/N=C/c4cn(-c5ccccc5)nc4-c4ccc(Cl)cc4)c23)C1	-30.1% (active)
Nc1nnc(-c2c[nH]c3ncccc23)c(-c2c[nH]c3ccc(Br)cc23)n1	66.9%
Cc1cc(=O)oc2cc(OCCCCOc3ccc(/C=C/C(=O)Nc4ccccc4[N+](=O)[O-])cc3)ccc12	124%
COc1ccc(-c2nc(S(=O)(=O)c3ccc(C)cc3)c(S(C)(=O)=O)o2)cc1	-88.7% (active)
CN1CCN(Cc2ccc(C(=O)Nc3cccc(Nc4ccc5c(O)cccc5n4)c3)cc2C(F)(F)F)CC1	-78.6% (active)
O=C1NC(=NC23CC4CC(CC(C4)C2)C3)N/C1=C\c1ccc2ncccc2n1	-19.3% (active)
COc1csc(/C=N/NC(=O)c2[nH]c3ccc(Br)cc3c2-c2ccccc2)c1	-79.9% (active)
O=C(Cn1nc(-c2ccccc2)ccc1=O)NNC(=S)NC1CCCCC1	135%
NS(=O)(=O)c1ccc(NC(=O)CSc2ccc(-c3ccccc3)nn2)c(Br)c1	137%
O=c1c2ccccc2nc(COc2ccccc2)n1/N=C/c1ccc(F)cc1	114%
O=C(Nc1ccc(Cl)c([N+](=O)[O-])c1)Nc1ccc(Cl)c([N+](=O)[O-])c1	2.69% (active)
O=C(Nc1ccc(OCc2ccccc2)cc1)Nc1ccc(Cl)c(C(F)(F)F)c1	-72.7% (active)
COc1ccc2nc(Cl)c(-c3cc(-c4ccccc4)nc(N)n3)cc2c1	53.7%
CN1CCN(c2ccc(Nc3nc(NCCCNC(=O)c4ccccc4)c4sccc4n3)cc2)CC1	93.8%
O=C1Nc2ccc(F)cc2/C1=C/c1cccc(OCc2ccccc2)c1	34.1%
Cc1noc2c(Cc3ccc([N+](=O)[O-])cc3)nn(CC(=O)N/N=C/c3ccc(Cl)cc3)c(=O)c12	79.3%
O=c1[nH]c2ccc(Cl)cc2cc1CSc1ccc(Nc2nccc(-c3ccc(Cl)cc3)n2)cc1	4.59% (active)
O=S(=O)(Nc1ncccn1)c1ccc(-n2c(-c3ccc(Br)cc3)nc(-c3ccccc3)c2-c2ccccc2)cc1	124%
Cc1ccc(C(=O)NNC(=O)CSc2nc3ccccc3c(=O)[nH]2)cc1	97.8%
CCCn1c(O)c(N=Nc2nc(-c3cc4ccccc4oc3=O)cs2)c2cc(Br)ccc21	139%
CN1CCN(c2ccc(Nc3nc(NCCNC(=O)c4ccc(C(F)(F)F)cc4)c4sccc4n3)cc2)CC1	-87.6% (active)
